In PubChem BioAssay (NCATS):
Records with an inconclusive call do not appear. Where a call stands in place of a potency, no number is given. A number with no mark means an inactive call. The source made the active and inactive calls. Calls come from the whole dose curve; as a rule, active = well fitted cell-killing curve with a large enough effect; inconclusive = small, poorly fitted or top-dose-only effect, or effect the other way; inactive = flat fitted curve, though single readings scatter.

What was measured:
Assay in all cases: Primary qHTS to identify gynecologic anti-cancer compounds using libraries of approved drugs and bioactive compounds (AID 1345084); note: nearly all actives have a fitted effect of over 55% in size
C33A = settings: Gynecologic cancer cell panel viability, ATPlite luminescence, 48 h; series mostly up to 57.5 µM
Summary of the method: (§1)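 ATP-based viability (ATPlite), 1,000 cells/well, 16 h pre-incubation, 48 h compound at 37 C, 5% CO2, 15 min RT before read.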

CAOV3 = settings: Gynecologic cancer cell panel viability, ATPlite luminescence, 48 h; series mostly up to 57.5 µM
Summary of the method: as §1

Es-2 = settings: Gynecologic cancer cell panel viability, ATPlite luminescence, 48 h; series mostly up to 57.5 µM
Summary of the method: as §1

HeLa = settings: Gynecologic cancer cell panel viability, ATPlite luminescence, 48 h; series mostly up to 57.5 µM
Summary of the method: as §1

Hek293T = settings: Gynecologic cancer cell panel viability, ATPlite luminescence, 48 h, control line for the selectivity index; series mostly up to 57.5 µM
Summary of the method: as §1

OV90 = settings: Gynecologic cancer cell panel viability, ATPlite luminescence, 48 h; series mostly up to 57.5 µM
Summary of the method: as §1

PA-1 = settings: Gynecologic cancer cell panel viability, ATPlite luminescence, 48 h; series mostly up to 57.5 µM
Summary of the method: as §1

SKOV3 = settings: Gynecologic cancer cell panel viability, ATPlite luminescence, 48 h; series mostly up to 57.5 µM
Summary of the method: as §1

CASKI = settings: Gynecologic cancer cell panel viability, ATPlite luminescence, 48 h; series mostly up to 57.5 µM
Summary of the method: as §1

JEG-3 = settings: Gynecologic cancer cell panel viability, ATPlite luminescence, 48 h; series mostly up to 57.5 µM
Summary of the method: as §1
Potency is the fitted concentration of half-maximal effect.

C[C@H]1O[C@@H](O[C@H]2C[C@@H](O)[C@]3(CO)C4C(CC[C@]3(O)C2)[C@@]2(O)CC[C@H](C3=CC(=O)OC3)[C@@]2(C)C[C@H]4O)[C@@H](O)[C@@H](O)[C@H]1O (stereo partly specified) was tested, and the Potency (C33A) was 398 nM (active), the Potency (CAOV3) was 562 nM (active) and the Potency (Es-2) was 355 nM (active). The Potency (HeLa) was 562 nM (active), the Potency (Hek293T) was 355 nM (active) and the Potency (OV90) was 1120 nM (active). The Potency (PA-1) was 562 nM (active) and the Potency (SKOV3) was 224 nM (active).
In the case of C[C@@]1(C(=O)O)CC[C@]2(C)CC[C@]3(C)C4=CC(=O)c5cc(O)c(O)cc5[C@]4(C)CC[C@@]3(C)[C@@H]2C1, the Potency (C33A) is reported as “inactive”, the Potency (CASKI) is reported as “inactive” and the Potency (Es-2) is reported as “inactive”. The Potency (HeLa) was “inactive”, the Potency (Hek293T) was “inactive” and the Potency (JEG-3) was “inactive”. The Potency (OV90) was “inactive”, the Potency (PA-1) was “inactive” and the Potency (SKOV3) was “inactive”.
For COC1CC(O[C@H]2CC[C@]3(C=O)C4CC[C@]5(C)[C@@H](C6=CC(=O)OC6)CC[C@]5(O)[C@@H]4CC[C@]3(O)C2)OC(C)C1O[C@@H]1O[C@H](CO)[C@@H](O)[C@H](O)[C@H]1O (stereo partly specified), the Potency (C33A) was 141 nM (active), the Potency (CAOV3) was 501 nM (active) and the Potency (Es-2) was 355 nM (active). The Potency (HeLa) was 355 nM (active), the Potency (Hek293T) was 501 nM (active) and the Potency (PA-1) was 316 nM (active). The Potency (SKOV3) was 447 nM (active).
With CN1CCC[C@@H]1Cc1c[nH]c2ccc(Nc3ncccc3[N+](=O)[O-])cc12 the Potency (C33A) was “inactive”, the Potency (CAOV3) was “inactive” and the Potency (CASKI) was “inactive”. The Potency (Es-2) was “inactive”, the Potency (HeLa) was “inactive” and the Potency (JEG-3) was “inactive”. For the same compound, the Potency (OV90) was “inactive”, the Potency (PA-1) was “inactive” and the Potency (SKOV3) was “inactive”.
With COc1ccccc1CN[C@H]1C2CCN(CC2)[C@H]1C(c1ccccc1)c1ccccc1 the Potency (C33A) was “inactive”, the Potency (CAOV3) was “inactive” and the Potency (CASKI) was “inactive”. The Potency (Es-2) was “inactive”, the Potency (HeLa) was “inactive” and the Potency (Hek293T) was “inactive”. For the same compound, the Potency (JEG-3) was “inactive”, the Potency (PA-1) was “inactive” and the Potency (SKOV3) was “inactive”.
In the case of COc1cc(C)[nH]c(=O)c1CNC(=O)c1c(C)n([C@H](C)C2CCOCC2)c2ccccc12, the Potency (C33A) is reported as “inactive”, the Potency (CASKI) is reported as “inactive” and the Potency (Es-2) is reported as “inactive”. For the same compound, the Potency (HeLa) was “inactive”, the Potency (Hek293T) was “inactive” and the Potency (JEG-3) was “inactive”. For the same compound, the Potency (OV90) was “inactive” and the Potency (PA-1) was “inactive”.
Work on Oc1ccc2c3c1O[C@H]1[C@H](N(CCCl)CCCl)CC[C@@]4(O)[C@@H](C2)N(CC2CC2)CC[C@]314 yielded an activity change, negative = cytotoxicity (C33A) of 3.36% [at 11.6 µM], an activity change, negative = cytotoxicity (CASKI) of 18.4% [at 11.6 µM] and an activity change, negative = cytotoxicity (Es-2) of 3.95% [at 11.6 µM]. It also gave an activity change, negative = cytotoxicity (HeLa) of 1.82% [at 11.6 µM], an activity change, negative = cytotoxicity (Hek293T) of 0.845% [at 11.6 µM] and an activity change, negative = cytotoxicity (JEG-3) of -5.35% [at 11.6 µM]. It also gave an activity change, negative = cytotoxicity (OV90) of 0.162% [at 11.6 µM], an activity change, negative = cytotoxicity (PA-1) of 6.51% [at 11.6 µM] and an activity change, negative = cytotoxicity (SKOV3) of 9.08% [at 11.6 µM].
C1=C2CCCN[C@H]2[C@@H]2C[C@H]1[C@H]1CCCCN1C2 was tested, and the Potency (C33A) was “inactive”, the Potency (CAOV3) was “inactive” and the Potency (CASKI) was “inactive”. The Potency (Es-2) was “inactive”, the Potency (HeLa) was “inactive” and the Potency (Hek293T) was “inactive”. The Potency (JEG-3) was “inactive”, the Potency (OV90) was “inactive” and the Potency (PA-1) was “inactive”. The Potency (SKOV3) was “inactive”.
With CCN1CC2(COC)C3[C@@H](OC)C4C1C3(C1C[C@]3(O)[C@H](OC(=O)c5ccccc5)C1[C@]4(OC(C)=O)[C@@H](O)[C@@H]3OC)[C@H](OC)C[C@H]2O (stereo partly specified) the Potency (C33A) was “inactive”, the Potency (CAOV3) was “inactive” and the Potency (CASKI) was “inactive”. The Potency (Es-2) was “inactive”, the Potency (HeLa) was “inactive” and the Potency (Hek293T) was “inactive”. For the same compound, the Potency (JEG-3) was “inactive”, the Potency (OV90) was “inactive” and the Potency (SKOV3) was “inactive”.
CCCCCOc1cc2c(cc1-c1cc(/C=C/C(=O)O)ccc1O)C(C)(C)CCC2(C)C was tested, and the Potency (C33A) was “inactive”, the Potency (CAOV3) was “inactive” and the Potency (CASKI) was “inactive”. For the same compound, the Potency (Es-2) was “inactive”, the Potency (HeLa) was “inactive” and the Potency (Hek293T) was “inactive”. The Potency (JEG-3) was “inactive”, the Potency (OV90) was “inactive” and the Potency (PA-1) was “inactive”. For the same compound, the Potency (SKOV3) was “inactive”.
C[C@H](NC(=O)Cc1cc(F)cc(F)c1)C(=O)N[C@@H]1N=C(c2ccccc2)c2ccccc2N(C)C1=O was tested, and the Potency (C33A) was “inactive”, the Potency (CASKI) was “inactive” and the Potency (Es-2) was “inactive”. The Potency (HeLa) was “inactive”, the Potency (Hek293T) was “inactive” and the Potency (JEG-3) was “inactive”. For the same compound, the Potency (OV90) was “inactive” and the Potency (PA-1) was “inactive”.
For COc1cc2c(cc1OC)[C@@]13CCN4CC5=CCO[C@H]6CC(=O)N2[C@H]1[C@H]6[C@H]5C[C@H]43, the Potency (C33A) was “inactive”, the Potency (CASKI) was “inactive” and the Potency (Es-2) was “inactive”. The Potency (HeLa) was “inactive”, the Potency (Hek293T) was “inactive” and the Potency (JEG-3) was “inactive”. For the same compound, the Potency (OV90) was “inactive” and the Potency (PA-1) was “inactive”.
With COc1cc(CCNCc2ccccc2O)c(OC)cc1C#N the Potency (C33A) was “inactive”, the Potency (CAOV3) was “inactive” and the Potency (CASKI) was “inactive”. The Potency (Es-2) was “inactive”, the Potency (HeLa) was “inactive” and the Potency (Hek293T) was “inactive”. The Potency (JEG-3) was “inactive”, the Potency (OV90) was “inactive” and the Potency (PA-1) was “inactive”. For the same compound, the Potency (SKOV3) was “inactive”.
With CC(C)[C@@H](CN1CC[C@@](C)(c2cccc(O)c2)[C@@H](C)C1)NC(=O)[C@H]1Cc2ccc(O)cc2CN1 the Potency (C33A) was “inactive”, the Potency (CASKI) was “inactive” and the Potency (Es-2) was “inactive”. For the same compound, the Potency (HeLa) was “inactive”, the Potency (Hek293T) was “inactive” and the Potency (JEG-3) was “inactive”. The Potency (OV90) was “inactive” and the Potency (PA-1) was “inactive”.
For C=C(C)[C@H]1O[C@H]2CC[C@@]3(C)[C@@](O)(CC[C@H]4[C@@H]5OC(C)(C)[C@H]6C[C@@H]7C(=C)Cc8c(Cl)cc9[nH]c(c5c9c8[C@@]76O)[C@@]43C)[C@]23O[C@@H]3[C@H]1O, the Potency (C33A) was “inactive”, the Potency (CAOV3) was “inactive” and the Potency (CASKI) was “inactive”. The Potency (Es-2) was “inactive”, the Potency (HeLa) was “inactive” and the Potency (Hek293T) was “inactive”. For the same compound, the Potency (JEG-3) was “inactive”, the Potency (OV90) was “inactive” and the Potency (PA-1) was “inactive”. The Potency (SKOV3) was “inactive”.
For N#C[C@@H](O[C@@H]1O[C@H](CO[C@@H]2O[C@H](CO)[C@@H](O)[C@H](O)[C@H]2O)[C@@H](O)[C@H](O)[C@H]1O)c1ccccc1, the Potency (C33A) was “inactive”, the Potency (CAOV3) was “inactive” and the Potency (CASKI) was “inactive”. For the same compound, the Potency (Es-2) was “inactive”, the Potency (HeLa) was “inactive” and the Potency (Hek293T) was “inactive”. The Potency (JEG-3) was “inactive”, the Potency (OV90) was “inactive” and the Potency (PA-1) was “inactive”. The Potency (SKOV3) was “inactive”.
With CC(=O)OC12C(O)C(C)C3(O)C4C=C(C)C(=O)C4CC(CO)=CC3C1C2(C)C (stereo unspecified) the Potency (C33A) was “inactive”, the Potency (CAOV3) was “inactive” and the Potency (CASKI) was “inactive”. For the same compound, the Potency (Es-2) was “inactive”, the Potency (HeLa) was “inactive” and the Potency (Hek293T) was “inactive”. For the same compound, the Potency (JEG-3) was “inactive”, the Potency (OV90) was “inactive” and the Potency (PA-1) was “inactive”. For the same compound, the Potency (SKOV3) was “inactive”.
COC(=O)C1(C)CCC(O)C2(C)c3c(O)cc(C(C)C)cc3C(O)C(OC(C)=O)C12 (stereo unspecified) was tested, and the Potency (C33A) was “inactive”, the Potency (CASKI) was “inactive” and the Potency (Es-2) was “inactive”. The Potency (HeLa) was “inactive”, the Potency (Hek293T) was “inactive” and the Potency (JEG-3) was “inactive”. The Potency (OV90) was “inactive”, the Potency (PA-1) was “inactive” and the Potency (SKOV3) was “inactive”.
